Screens: PubChem BioAssay, National Center for Advancing Translational Sciences (NCATS)
Hits are enriched below; roughly 9.2% of the tested compounds scored in any of these assays.
ALDH1A1 block: blocks purified human ALDH1A1 activity; actives 7.3% (n = 220,000); Purified ALDH1A1, NADH fluorescence, propionaldehyde substrate; Potency, µM (titrated, usually from 75.3 µM), inactives show top-dose activity, negative = inhibition, usual class: inhibitors; AID 1030; P00352;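 note: plate controls were no enzyme wells and a reference inhibitor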
Target sequence (P00352 whole entry, looked up): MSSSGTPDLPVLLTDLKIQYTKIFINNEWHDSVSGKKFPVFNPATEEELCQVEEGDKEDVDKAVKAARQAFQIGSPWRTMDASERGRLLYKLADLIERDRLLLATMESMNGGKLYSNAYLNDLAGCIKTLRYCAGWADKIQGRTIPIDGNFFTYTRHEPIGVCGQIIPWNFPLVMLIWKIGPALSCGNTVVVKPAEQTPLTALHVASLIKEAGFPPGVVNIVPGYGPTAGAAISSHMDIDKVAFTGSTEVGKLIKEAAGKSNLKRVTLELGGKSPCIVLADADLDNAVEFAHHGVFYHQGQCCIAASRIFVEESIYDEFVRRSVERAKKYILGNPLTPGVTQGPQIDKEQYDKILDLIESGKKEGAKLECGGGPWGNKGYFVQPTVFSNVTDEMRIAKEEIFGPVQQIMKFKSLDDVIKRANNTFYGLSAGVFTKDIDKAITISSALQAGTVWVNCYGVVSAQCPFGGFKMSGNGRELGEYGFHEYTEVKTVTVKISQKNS
HTT aggregate: inhibitors of mutant huntingtin aggregate formation in PC12 cells. PC12 HttQ103-GFP aggregates, Acumen cytometry, 40 h. Potency, µM (highest dose often 46.1 µM), inactives show top-dose activity change, negative = inhibition, most hits filed as inhibitors. actives 1.1% (n = 220,000); active = well fitted curve in the direction sought with a large enough effect; inconclusive = small, poorly fitted or top-dose-only effect, or another doubt; inactive = no such curve, though single readings can be large; an effect the other way counts as inactive or inconclusive; note: % is set by controls: 0 for no effect and ±100 for the full control effect; nearly all actives have a fitted effect of over 60% in size
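Compounds (qHTS titration) were added to PC12 cells expressing an ecdysone-driven HTT exon 1 Q103–GFP fusion after induction with 100 nM tebufenozide. Aggregate formation was measured as GFP objects in cell lysates.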
JMJD2E inh: blocks human JMJD2E demethylase activity; JMJD2E catalytic domain, FDH-coupled NADH fluorescence (FDH is formaldehyde dehydrogenase); Potency, µM (highest dose often 57.1 µM), without a hit: top-dose activity change, negative = inhibition, actives largely listed as inhibitors; actives 1.6% (n = 230,000); AID 2147;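 note: 0% = wells with enzyme and -100% = buffer wells without enzyme; nearly all actives have a fitted effect of over 50% in size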
HTT cytoprotect: cytoprotection in Huntington HTT-Q103 PC12 cell model | Potency, µM (titrated, usually from 56.4 µM), for the others: cytoprotection (ATP increase), usual class: activators | PC12 HTT-Q103 induced, cytoprotection, ATP luminescence, 40 h | AID 1471 | actives 0.14% (n = 230,000); active = well fitted curve in the direction sought with a large enough effect; inconclusive = small, poorly fitted or top-dose-only effect, or another doubt; inactive = no such curve, though single readings can be large; an effect the other way counts as inactive or inconclusive; note: % of control where 0% means no effect; nearly all actives have a fitted effect of over 45% in size
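Readout: ATPlite luminescence (ATP level). Model: stable PC12, inducible Htt exon1 Q103-GFP. Inducer: tebufenozide, 100 nM final. Compounds: dose series. No G418 in medium.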
HPGD inh: inhibitors of human 15-hydroxyprostaglandin dehydrogenase (HPGD). Potency, µM, for the others: at the top dose activity change, negative = inhibition, most hits filed as inhibitors. purified HPGD, NADH fluorescence kinetic, PGE2 substrate. actives 4.3% (n = 150,000); note: % is set by controls: 0 for no effect and ±100 for the full control effect
Target sequence (P15428 whole entry, looked up): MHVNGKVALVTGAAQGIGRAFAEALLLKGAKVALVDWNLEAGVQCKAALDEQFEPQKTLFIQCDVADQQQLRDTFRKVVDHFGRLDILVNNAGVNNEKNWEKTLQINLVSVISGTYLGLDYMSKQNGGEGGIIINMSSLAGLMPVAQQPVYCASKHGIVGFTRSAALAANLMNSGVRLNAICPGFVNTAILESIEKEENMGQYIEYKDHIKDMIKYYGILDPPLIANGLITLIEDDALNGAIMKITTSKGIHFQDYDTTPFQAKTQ
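20 nM HPGD preincubated 15 min at room temperature with compound in 50 mM Tris-HCl pH 8, 0.01% Tween 20. Started with 1 mM NAD+ and 30 uM prostaglandin E2; NADH fluorescence (360/450 nm) read 5 times over 30-s intervals, last minus first.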
LMNA splice mod: modulators of lamin A splicing | HeLa LMNA splicing GFP/RFP minigene ratio, 48 h | Potency, µM (highest dose often 46.1 µM), for the others: at the highest dose ratio change, negative = inhibition, actives largely listed as inhibitors | actives 0.01% (n = 200,000) | AID 1487; active = well fitted inhibition curve with a large enough effect in the signal ratio, with a control signal flat, not every such curve was filed as active; inconclusive = small, poorly fitted or top-dose-only effect, or effect the other way, or a change in a side signal; the % refers to the signal ratio; note: % is set by controls: 0 for no effect and ±100 for the full control effect
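S3 HeLa cells stably expressing lamin A-EGFP splicing minigene plus DsRed2, 600 cells/well, 48 h compound exposure at 37C. Laser-scanning cytometry; analysed as GFP (500-530 nm)/RFP (575-640 nm) total intensity ratio; 0.5% DMSO vehicle.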
An asterisk follows results filed as active; ? = inconclusive; . = not tested or not shown; [ ] = remark or other dose. Unless noted, calls come from the whole dose curve; as a rule, active = well fitted inhibition curve with a large enough effect (not every such curve was filed as active); inconclusive = small, poorly fitted or top-dose-only effect, or another doubt; inactive = no such curve, though single readings can be large or run the other way. Potency is the fitted concentration of half-maximal effect.

SMILES	ALDH1A1 block	HTT aggregate	JMJD2E inh	HTT cytoprotect	HPGD inh	LMNA splice mod
O=C(CCCOc1ccccc1)NCC1CCCO1 (stereo not drawn)	-3%	?	-12%	2%	13µM*	13%
CCNc1ccc(Br)cc(C(=O)/C=C/c2ccc(Cl)cc2Cl)c1=O	?	30%	-17%	-13%[10 µM]	22µM*	?
O=C(c1cccnc1)N1CCN(c2ccc([N+](=O)[O-])cc2Cl)CC1	?	-8%	-5%	28%[1.9 µM]	-3%	-10%
COc1ccc(Nc2ncnc3ccccc23)c(OC)c1	10µM*	5%	3%	-41%[10 µM]	?	-13%
NCCN	5%	29%	.	6%	0%	1%
Cc1ccc(OC(=O)c2ccc(N3CCOCC3)c([N+](=O)[O-])c2)cc1	7.1µM*	4%	-6%	-2%	?	0%
O=S(=O)(c1ccc(NC(=S)N/N=C/c2c3ccccc3cc3ccccc23)cc1)N1CCOCC1	10µM*	-6%	-6%	-28%	.	.
COc1ccc(/C=C(\C#N)C(=O)N2CCOCC2)cc1Br	?	-15%	4%	-6%	16µM*	3%
S=c1[nH]nc(COc2ccc(Cl)cc2)o1	3.5µM*	-12%	-13%	-31%	?	17%
Cc1cc(NC(=O)CSc2nnc(-c3ccc(Br)o3)n2Cc2ccccc2)no1	?	13%	-6%	5%	-5%	?
Cc1ncoc1C(=O)N1CCCC(C(=O)c2cccc(C(F)(F)F)c2)C1 (stereo not drawn)	-5%	-6%[9.22 µM]	6%	23%[10 µM]	.	?
O=C(Cn1c(-c2cccs2)cc2cc(F)ccc21)N1CCN(c2ccccc2)CC1	.	.	.	.	.	-9%[46 µM]
N#Cc1ccc(OC(=O)c2cc(-c3ccc(Cl)cc3)on2)cc1	.	.	.	.	.	16%[46 µM]
CC(=O)N1CCCc2cc(S(=O)(=O)NCCC3=CCCCC3)ccc21	1.8µM*	-26%	-2%	21%[10 µM]	-11%	?
COc1ccc(Br)cc1CNC(=O)Nc1cccs1	?	-10%	-8%	15%	-23%	4%
CCOC(=O)c1c(NC(=O)C(=O)N/N=C/c2ccccc2O)sc2c1CCCCC2	?	?	32µM*	-2%[10 µM]	-20%	-5%
Cc1ccc(NC(=O)c2cc(NC(=O)C3CC=CCC3C(=O)O)ccc2N2CCOCC2)cc1 (stereo not drawn)	13µM*	10%	9%	-1%	-10%	0%
O=S(=O)(c1ccccc1)c1ncc(C(F)(F)F)cc1Cl	10µM*	?	0%	6%[10 µM]	.	?
COc1ccc2cc(CN(Cc3ccco3)Cc3nnnn3C3CCCCC3)c(=O)[nH]c2c1	7.9µM*	-8%	-11%	-22%[10 µM]	-11%	?
CN1C[C@H](C(=O)N[C@]2(C)O[C@@]3(O)[C@H]4CCCN4C(=O)[C@@H](Cc4ccccc4)N3C2=O)C[C@H]2c3cccc4[nH]cc(c34)C[C@@H]21	.	.	.	-4%	.	.
O=C1/C(=C\c2ccco2)SC(=S)N1Cc1ccccc1	14µM*	11%	-14%	10%	-21%	?
CCc1nnc(NC(=O)CSc2nnc(-c3cccnc3)n2C)s1	2%	4%	5%	-26%	.	.
Cc1c(Cl)cccc1NC(CC(=O)c1ccccc1)C(=O)OCC(=O)c1cccs1 (stereo not drawn)	1%	?	-2%	13%[10 µM]	.	-8%
Cc1cccc(-c2nc3c4ccccc4n(CC(=O)Nc4cc(F)ccc4F)c(=O)n3n2)c1	.	.	.	.	.	14%[46 µM]
O=C(Oc1oc(-c2ccco2)nc1C=Nc1ccccc1)c1ccoc1	?	13%[9.22 µM]	3%	-15%	5µM*	9%
SMILES	ALDH1A1 block	HTT aggregate	JMJD2E inh	HTT cytoprotect	HPGD inh	LMNA splice mod
Cc1ccc(C(=O)N2CCOCC2)c(F)c1F	7%	-11%	2%	.	.	.
Cc1c(Cl)ccc2c1NC(=O)[C@]21N[C@@H](CCC(N)=O)[C@H]2C(=O)N(c3ccc(F)cc3)C(=O)[C@H]21	14µM*	10%	14%	-8%[0.074 µM]	-6%	?
COc1ccc(C2CC(=O)C3=C(C2)Nc2ccccc2N(C(=O)CCC(=O)O)C3c2ccc(F)cc2)cc1OC (stereo not drawn)	.	-10%[9.22 µM]	4%	-6%[10 µM]	.	.
COc1cccc(OC)c1C(=O)Nc1cc(Cl)ccc1N1CCOCC1	-4%	14%	3%	-2%[10 µM]	-3%	-5%
Nn1cnnc1SCC(=O)Nc1ccc(C2CCCCC2)cc1	11µM*	9%	3%	-42%[10 µM]	-23%	5%
O=Cc1cnc(N2CCN(c3ccccc3)CC2)s1	4µM*	26%	-4%	-12%	.	.
Cc1c(NC(=O)/C(C#N)=C/c2ccccc2)c(=O)n(-c2ccccc2)n1C	-12%	0%	6%	-2%	.	.
CN(C)c1cc[n+](CC(=O)N2CCCc3ccccc32)cc1	-4%	10%	5%	-39%	.	?
CCOc1cc(C(=O)CCC(=O)OCC(=O)Nc2ccc(C)c(S(=O)(=O)N(C)C)c2)ccc1O	28µM*	12%	-2%	-34%	.	-1%[46 µM]
CCOC(=O)c1c(N)n(-c2ccc(N)cc2)c2nc3ccccc3nc12	1%	-15%	18µM*	.	-5%	-13%
CC(=O)OC1CC2C(C)(C)C(O)CC[C@@]2(C)C2CC[C@@]3(C)C(c4ccoc4)OC(=O)C4O[C@@]43[C@]12C (stereo partly drawn)	-12%	.	-9%	.	-2%	24%
COc1cccc([C@@H]2Nc3ccc(C(=O)O)cc3[C@@H]3C=CC[C@@H]32)c1OC	.	.	.	.	.	16%[46 µM]
CC/C=C\C/C=C\C/C=C\C/C=C\C/C=C\C/C=C\CCC(=O)O	22µM*	29%	1%	11%	-7%	.
Cc1ccc(S(=O)(=O)c2cnc(-c3ccccc3)nc2N2CCCCC2)cc1	13µM*	-5%[9.22 µM]	-1%	4%	.	.
O=C(CSc1nnc(SCc2ccc(Cl)cc2)s1)c1ccc2c(c1)OCO2	2.2µM*	11%	-8%	.	-12%	?
COc1ccc(-c2ccccc2)cc1NCc1ccc(OC)c(OC)c1	?	6%	?	-12%[10 µM]	?	?
Cc1c(NC(=O)/C(C#N)=C/c2ccc(-c3cccc(Cl)c3)o2)c(=O)n(-c2ccccc2)n1C	4%	-21%	10%	23%[10 µM]	18µM*	-17%
